Measurements taken from ChEMBL document CHEMBL1961873, “Compounds: GSK PKIS; Assays: Nanosyn kinase panel” (2012).

Legend:
[1] = molecular target: Tyrosine-protein kinase Fer (Homo sapiens) (UniProt P16591); settings: at 1 µM
[2] = molecular target: Tyrosine-protein kinase Fes/Fps (Homo sapiens) (UniProt P07332); settings: at 0.1 µM
[3] = molecular target: Tyrosine-protein kinase Fes/Fps (Homo sapiens) (UniProt P07332); settings: at 1 µM
[4] = molecular target: Fibroblast growth factor receptor 1 (Homo sapiens) (UniProt P11362); settings: at 0.1 µM
[5] = molecular target: Fibroblast growth factor receptor 1 (Homo sapiens) (UniProt P11362); settings: at 1 µM
[6] = molecular target: Fibroblast growth factor receptor 2 (Homo sapiens) (UniProt P21802); settings: at 0.1 µM
Sequence of Fibroblast growth factor receptor 2 (Homo sapiens) (P21802 22-821 limits assumed): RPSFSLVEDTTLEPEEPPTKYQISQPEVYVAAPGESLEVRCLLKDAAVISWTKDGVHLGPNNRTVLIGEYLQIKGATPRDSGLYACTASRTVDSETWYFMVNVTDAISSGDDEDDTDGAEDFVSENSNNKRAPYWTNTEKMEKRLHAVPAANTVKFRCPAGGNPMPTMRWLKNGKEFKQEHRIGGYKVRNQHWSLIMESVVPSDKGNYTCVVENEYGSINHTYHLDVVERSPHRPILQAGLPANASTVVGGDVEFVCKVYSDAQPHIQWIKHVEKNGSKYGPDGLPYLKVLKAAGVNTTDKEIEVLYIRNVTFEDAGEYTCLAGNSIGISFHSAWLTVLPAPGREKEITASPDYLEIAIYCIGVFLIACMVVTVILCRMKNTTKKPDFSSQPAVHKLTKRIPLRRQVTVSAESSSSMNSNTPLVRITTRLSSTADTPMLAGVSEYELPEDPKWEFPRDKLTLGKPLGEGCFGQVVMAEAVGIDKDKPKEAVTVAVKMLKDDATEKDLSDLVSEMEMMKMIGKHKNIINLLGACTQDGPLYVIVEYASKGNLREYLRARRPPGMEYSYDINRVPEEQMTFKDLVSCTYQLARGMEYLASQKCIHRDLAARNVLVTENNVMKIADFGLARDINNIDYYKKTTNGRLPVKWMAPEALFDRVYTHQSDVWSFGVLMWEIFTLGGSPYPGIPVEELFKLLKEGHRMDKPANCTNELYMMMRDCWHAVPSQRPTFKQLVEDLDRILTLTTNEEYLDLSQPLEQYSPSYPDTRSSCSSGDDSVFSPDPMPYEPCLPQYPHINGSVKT

[7] = molecular target: Fibroblast growth factor receptor 2 (Homo sapiens) (UniProt P21802); settings: at 1 µM
[8] = molecular target: Fibroblast growth factor receptor 3 (Homo sapiens) (UniProt P22607); settings: at 0.1 µM
[9] = molecular target: Fibroblast growth factor receptor 3 (Homo sapiens) (UniProt P22607); settings: at 1 µM
[10] = molecular target: Fibroblast growth factor receptor 4 (Homo sapiens) (UniProt P22455); settings: at 0.1 µM
Sequence of Fibroblast growth factor receptor 4 (Homo sapiens) (P22455 22-802 limits assumed): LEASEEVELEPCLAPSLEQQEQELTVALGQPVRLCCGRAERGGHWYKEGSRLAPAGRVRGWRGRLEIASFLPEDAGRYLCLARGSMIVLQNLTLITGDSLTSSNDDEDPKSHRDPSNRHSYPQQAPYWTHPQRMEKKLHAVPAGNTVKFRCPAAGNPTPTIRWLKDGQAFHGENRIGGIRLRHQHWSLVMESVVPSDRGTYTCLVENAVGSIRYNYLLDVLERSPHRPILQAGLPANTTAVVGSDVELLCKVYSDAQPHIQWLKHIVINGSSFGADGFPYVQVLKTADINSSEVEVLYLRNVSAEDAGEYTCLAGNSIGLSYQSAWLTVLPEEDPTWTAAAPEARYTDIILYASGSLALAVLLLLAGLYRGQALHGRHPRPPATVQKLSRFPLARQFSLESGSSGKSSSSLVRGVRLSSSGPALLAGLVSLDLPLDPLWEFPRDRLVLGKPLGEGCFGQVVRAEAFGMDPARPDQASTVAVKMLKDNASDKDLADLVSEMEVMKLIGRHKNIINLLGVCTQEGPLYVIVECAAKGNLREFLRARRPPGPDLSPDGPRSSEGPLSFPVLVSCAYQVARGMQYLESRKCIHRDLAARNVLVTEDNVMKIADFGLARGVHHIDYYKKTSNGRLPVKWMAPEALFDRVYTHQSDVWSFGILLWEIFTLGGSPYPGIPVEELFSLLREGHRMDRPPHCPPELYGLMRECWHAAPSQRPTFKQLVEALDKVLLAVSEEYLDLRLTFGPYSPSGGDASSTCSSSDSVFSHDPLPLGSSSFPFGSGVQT

[11] = molecular target: Fibroblast growth factor receptor 4 (Homo sapiens) (UniProt P22455); settings: at 1 µM
[12] = molecular target: Tyrosine-protein kinase Fgr (Homo sapiens) (UniProt P09769); settings: at 0.1 µM
Sequence of Tyrosine-protein kinase Fgr (Homo sapiens) (P09769 2-529 limits assumed): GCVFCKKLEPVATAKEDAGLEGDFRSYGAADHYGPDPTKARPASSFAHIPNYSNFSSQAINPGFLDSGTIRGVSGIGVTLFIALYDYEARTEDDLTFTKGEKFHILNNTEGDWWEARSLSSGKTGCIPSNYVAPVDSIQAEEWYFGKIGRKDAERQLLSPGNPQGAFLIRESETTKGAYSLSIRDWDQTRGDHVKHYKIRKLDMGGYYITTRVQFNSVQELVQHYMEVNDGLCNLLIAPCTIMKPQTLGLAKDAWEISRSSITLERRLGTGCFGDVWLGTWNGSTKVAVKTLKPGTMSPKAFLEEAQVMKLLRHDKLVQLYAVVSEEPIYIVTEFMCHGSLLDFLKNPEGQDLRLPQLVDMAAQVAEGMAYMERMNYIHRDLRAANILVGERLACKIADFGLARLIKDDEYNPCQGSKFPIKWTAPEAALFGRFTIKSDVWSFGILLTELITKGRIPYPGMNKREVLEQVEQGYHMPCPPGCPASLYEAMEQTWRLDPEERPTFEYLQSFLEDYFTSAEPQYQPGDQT

[13] = molecular target: Tyrosine-protein kinase Fgr (Homo sapiens) (UniProt P09769); settings: at 1 µM
[14] = molecular target: Vascular endothelial growth factor receptor 1 (Homo sapiens) (UniProt P17948); settings: at 0.1 µM
[15] = molecular target: Vascular endothelial growth factor receptor 1 (Homo sapiens) (UniProt P17948); settings: at 1 µM
[16] = molecular target: Receptor-type tyrosine-protein kinase FLT3 (Homo sapiens) (UniProt P36888); settings: at 0.1 µM
[17] = molecular target: Receptor-type tyrosine-protein kinase FLT3 (Homo sapiens) (UniProt P36888); settings: at 1 µM
[18] = test system: T1, Receptor-type tyrosine-protein kinase FLT3 (Homo sapiens), P36888 [D835Y]; settings: at 0.1 µM
T1 sequence (whole entry): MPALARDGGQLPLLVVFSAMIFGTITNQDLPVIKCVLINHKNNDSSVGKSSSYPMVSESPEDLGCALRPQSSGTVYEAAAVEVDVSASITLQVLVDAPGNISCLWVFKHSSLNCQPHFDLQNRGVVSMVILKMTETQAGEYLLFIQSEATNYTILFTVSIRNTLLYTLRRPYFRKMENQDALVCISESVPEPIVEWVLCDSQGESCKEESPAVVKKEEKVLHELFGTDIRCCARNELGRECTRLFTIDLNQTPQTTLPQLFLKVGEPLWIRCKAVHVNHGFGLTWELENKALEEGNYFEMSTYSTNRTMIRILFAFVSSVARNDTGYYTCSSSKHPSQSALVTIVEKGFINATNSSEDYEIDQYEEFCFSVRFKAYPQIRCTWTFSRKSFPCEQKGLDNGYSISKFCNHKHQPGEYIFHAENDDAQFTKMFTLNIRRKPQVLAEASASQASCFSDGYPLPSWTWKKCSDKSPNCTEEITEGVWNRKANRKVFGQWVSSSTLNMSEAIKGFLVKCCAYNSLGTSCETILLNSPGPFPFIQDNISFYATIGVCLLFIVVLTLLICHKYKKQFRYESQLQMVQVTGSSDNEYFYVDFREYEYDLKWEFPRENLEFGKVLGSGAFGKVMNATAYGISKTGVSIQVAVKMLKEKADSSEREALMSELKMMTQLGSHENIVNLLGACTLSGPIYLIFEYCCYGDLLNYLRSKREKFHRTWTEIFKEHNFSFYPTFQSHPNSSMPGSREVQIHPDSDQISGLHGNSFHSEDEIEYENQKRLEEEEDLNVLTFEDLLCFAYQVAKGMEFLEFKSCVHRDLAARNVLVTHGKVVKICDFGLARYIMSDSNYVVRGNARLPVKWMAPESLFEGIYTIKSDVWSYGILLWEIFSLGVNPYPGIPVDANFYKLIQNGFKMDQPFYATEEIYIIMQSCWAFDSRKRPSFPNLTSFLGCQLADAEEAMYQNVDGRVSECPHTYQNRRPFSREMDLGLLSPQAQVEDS

[19] = molecular target: Non-receptor tyrosine-protein kinase TYK2 (Homo sapiens) (UniProt P29597); settings: at 1 µM;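 further: values are mean percent inhibition of TYK2 kinase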
Sequence of Non-receptor tyrosine-protein kinase TYK2 (Homo sapiens) (P29597 whole entry): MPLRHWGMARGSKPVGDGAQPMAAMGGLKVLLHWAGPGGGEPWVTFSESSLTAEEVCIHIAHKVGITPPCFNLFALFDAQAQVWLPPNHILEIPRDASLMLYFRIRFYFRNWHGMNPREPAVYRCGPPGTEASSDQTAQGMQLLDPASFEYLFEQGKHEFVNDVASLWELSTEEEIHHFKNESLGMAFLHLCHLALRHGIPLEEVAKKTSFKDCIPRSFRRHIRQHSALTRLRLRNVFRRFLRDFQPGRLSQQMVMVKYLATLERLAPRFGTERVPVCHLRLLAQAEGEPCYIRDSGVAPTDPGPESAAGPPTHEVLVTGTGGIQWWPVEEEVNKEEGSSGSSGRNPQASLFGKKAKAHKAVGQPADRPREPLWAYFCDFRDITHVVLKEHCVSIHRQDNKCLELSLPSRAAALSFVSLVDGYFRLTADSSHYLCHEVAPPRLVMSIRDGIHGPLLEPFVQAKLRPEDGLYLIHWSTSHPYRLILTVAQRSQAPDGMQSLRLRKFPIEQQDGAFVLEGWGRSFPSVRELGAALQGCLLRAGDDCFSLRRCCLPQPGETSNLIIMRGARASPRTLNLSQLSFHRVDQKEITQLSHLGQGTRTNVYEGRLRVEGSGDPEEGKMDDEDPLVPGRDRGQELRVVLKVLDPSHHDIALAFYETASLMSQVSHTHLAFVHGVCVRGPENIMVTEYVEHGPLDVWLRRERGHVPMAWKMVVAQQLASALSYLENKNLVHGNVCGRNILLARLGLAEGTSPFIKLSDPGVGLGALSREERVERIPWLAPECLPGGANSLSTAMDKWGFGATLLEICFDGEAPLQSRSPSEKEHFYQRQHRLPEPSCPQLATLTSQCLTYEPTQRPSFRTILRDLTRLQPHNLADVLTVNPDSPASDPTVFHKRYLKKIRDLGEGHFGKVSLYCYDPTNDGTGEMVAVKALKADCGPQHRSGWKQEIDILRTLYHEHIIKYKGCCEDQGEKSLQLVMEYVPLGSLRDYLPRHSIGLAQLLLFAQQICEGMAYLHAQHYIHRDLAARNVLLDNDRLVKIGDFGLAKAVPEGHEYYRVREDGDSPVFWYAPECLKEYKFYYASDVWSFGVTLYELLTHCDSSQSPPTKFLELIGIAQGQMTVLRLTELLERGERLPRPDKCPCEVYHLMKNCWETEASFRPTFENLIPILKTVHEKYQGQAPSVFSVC

[20] = molecular target: T2, Tyrosine-protein kinase receptor TYRO3 (Homo sapiens) (UniProt Q06418); settings: at 0.1 µM;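 further: reported percentages are averaged inhibition values of TYRO3 kinase activity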
T2 sequence (whole entry): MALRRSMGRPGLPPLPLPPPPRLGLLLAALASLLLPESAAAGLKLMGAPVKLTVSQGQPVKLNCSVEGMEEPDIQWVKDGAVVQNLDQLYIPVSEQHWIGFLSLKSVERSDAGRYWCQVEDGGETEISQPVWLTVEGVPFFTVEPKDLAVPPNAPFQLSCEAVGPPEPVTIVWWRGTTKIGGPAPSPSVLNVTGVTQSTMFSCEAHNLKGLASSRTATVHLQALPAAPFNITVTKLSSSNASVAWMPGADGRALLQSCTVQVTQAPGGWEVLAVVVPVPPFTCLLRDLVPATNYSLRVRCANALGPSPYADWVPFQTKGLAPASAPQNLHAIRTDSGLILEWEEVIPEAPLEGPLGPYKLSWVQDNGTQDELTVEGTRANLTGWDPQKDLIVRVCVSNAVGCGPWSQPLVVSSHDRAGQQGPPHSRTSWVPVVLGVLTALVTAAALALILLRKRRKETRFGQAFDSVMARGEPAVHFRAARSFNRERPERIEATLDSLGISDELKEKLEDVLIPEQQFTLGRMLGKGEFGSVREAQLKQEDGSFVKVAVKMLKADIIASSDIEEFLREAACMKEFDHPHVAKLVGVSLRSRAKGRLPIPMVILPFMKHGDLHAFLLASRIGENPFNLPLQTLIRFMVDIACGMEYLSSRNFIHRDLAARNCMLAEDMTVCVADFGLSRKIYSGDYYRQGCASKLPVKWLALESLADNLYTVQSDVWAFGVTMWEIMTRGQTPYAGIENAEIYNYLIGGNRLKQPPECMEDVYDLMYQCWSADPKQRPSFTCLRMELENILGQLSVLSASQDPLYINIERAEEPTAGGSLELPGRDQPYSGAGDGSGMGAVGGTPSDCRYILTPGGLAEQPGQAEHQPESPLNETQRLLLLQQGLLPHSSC

Sequence of Tyrosine-protein kinase Fes/Fps (Homo sapiens) (P07332 whole entry): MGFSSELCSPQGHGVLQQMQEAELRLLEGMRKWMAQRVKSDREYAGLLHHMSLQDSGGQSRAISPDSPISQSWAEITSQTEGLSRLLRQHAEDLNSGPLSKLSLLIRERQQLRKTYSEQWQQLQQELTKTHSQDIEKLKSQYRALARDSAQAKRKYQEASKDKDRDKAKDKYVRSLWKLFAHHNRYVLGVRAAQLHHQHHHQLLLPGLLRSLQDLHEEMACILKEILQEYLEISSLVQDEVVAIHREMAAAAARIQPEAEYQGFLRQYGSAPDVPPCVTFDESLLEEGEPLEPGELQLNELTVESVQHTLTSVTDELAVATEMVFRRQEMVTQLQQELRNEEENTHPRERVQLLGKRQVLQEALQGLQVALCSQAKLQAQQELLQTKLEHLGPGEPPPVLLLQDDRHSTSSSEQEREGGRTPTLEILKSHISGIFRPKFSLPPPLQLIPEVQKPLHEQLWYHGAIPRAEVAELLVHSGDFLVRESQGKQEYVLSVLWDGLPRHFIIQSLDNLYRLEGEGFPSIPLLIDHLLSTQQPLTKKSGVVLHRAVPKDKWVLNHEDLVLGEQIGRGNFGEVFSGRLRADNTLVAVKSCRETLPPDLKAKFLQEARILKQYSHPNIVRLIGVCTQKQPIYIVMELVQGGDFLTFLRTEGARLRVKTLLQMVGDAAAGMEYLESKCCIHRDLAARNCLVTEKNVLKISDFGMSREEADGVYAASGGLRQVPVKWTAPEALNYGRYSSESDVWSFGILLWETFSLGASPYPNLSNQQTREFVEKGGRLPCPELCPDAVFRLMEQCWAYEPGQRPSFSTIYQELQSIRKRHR
Sequence of Tyrosine-protein kinase Fer (Homo sapiens) (P16591 whole entry, looked up): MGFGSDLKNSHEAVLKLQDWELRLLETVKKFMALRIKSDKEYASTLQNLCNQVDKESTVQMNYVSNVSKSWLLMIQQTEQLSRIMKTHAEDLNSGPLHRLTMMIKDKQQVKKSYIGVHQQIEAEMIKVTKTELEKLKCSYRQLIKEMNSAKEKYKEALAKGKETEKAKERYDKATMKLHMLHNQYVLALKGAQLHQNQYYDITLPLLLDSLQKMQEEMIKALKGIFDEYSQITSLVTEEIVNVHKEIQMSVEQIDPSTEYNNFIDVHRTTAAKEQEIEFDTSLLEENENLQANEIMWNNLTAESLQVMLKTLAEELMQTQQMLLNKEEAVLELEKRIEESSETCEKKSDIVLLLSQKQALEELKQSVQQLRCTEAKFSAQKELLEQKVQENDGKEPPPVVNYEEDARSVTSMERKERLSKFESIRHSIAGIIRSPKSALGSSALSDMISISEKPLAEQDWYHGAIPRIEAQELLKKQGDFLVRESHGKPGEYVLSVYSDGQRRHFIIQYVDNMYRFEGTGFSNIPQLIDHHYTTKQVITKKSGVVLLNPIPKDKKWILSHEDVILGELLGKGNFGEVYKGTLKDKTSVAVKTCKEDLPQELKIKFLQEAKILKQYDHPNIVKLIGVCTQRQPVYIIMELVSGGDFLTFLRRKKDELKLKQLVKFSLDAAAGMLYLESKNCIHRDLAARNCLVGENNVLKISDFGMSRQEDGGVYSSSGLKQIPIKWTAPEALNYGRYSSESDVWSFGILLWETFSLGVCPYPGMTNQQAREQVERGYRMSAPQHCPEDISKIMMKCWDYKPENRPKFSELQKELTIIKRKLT

Q: For `Nc1nonc1-c1nc2cnccc2n1C1CCCCC1`, which inhibition [1] is on record?
A: 1.83%

Q: And the inhibition [2]?
A: -2.28%

Q: What about the inhibition [3] of the same molecule?
A: -1.92%

Q: And the inhibition [4]?
A: -7.32%

Q: What about the inhibition [5] of the same molecule?
A: -4.22%

Q: And the inhibition [6]?
A: -6.69%

Q: And the inhibition [7]?
A: -0.47%

Q: And the inhibition [8]?
A: -2.79%

Q: And the inhibition [9]?
A: -2.23%

Q: And the inhibition [10]?
A: -1.75%

Q: And the inhibition [11]?
A: -1.15%

Q: And the inhibition [12]?
A: -0.56%

Q: What about the inhibition [13] of the same molecule?
A: 6.63%

Q: What about the inhibition [14] of the same molecule?
A: -1%

Q: And the inhibition [15]?
A: 4.33%

Q: What about the inhibition [16] of the same molecule?
A: -0.01%

Q: And the inhibition [17]?
A: 4.32%

Q: What about the inhibition [18] of the same molecule?
A: 3.29%

Q: What about the inhibition [19] of the same molecule?
A: 6.77%

Q: And the inhibition [20]?
A: -1.27%

Q: How did the inhibition [1] turn out when `COc1cc(C=NNc2ncnc3c2cnn3Cc2ccccc2)ccc1O` was run?
A: 4.33%

Q: What about the inhibition [2] of the same molecule?
A: -4.54%

Q: And the inhibition [3]?
A: -3.75%

Q: And the inhibition [4]?
A: -3.93%

Q: And the inhibition [5]?
A: -5.25%

Q: What about the inhibition [6] of the same molecule?
A: -7.09%

Q: And the inhibition [7]?
A: -2.01%

Q: And the inhibition [8]?
A: -3.23%

Q: What about the inhibition [9] of the same molecule?
A: -2.85%

Q: What about the inhibition [10] of the same molecule?
A: -3.36%

Q: What about the inhibition [11] of the same molecule?
A: 4.03%

Q: What about the inhibition [12] of the same molecule?
A: 11.8%

Q: And the inhibition [13]?
A: 52.1%

Q: What about the inhibition [14] of the same molecule?
A: -1.46%

Q: And the inhibition [15]?
A: 1.82%

Q: What about the inhibition [16] of the same molecule?
A: -1.99%

Q: What about the inhibition [17] of the same molecule?
A: -1.02%

Q: What about the inhibition [18] of the same molecule?
A: -4.43%

Q: And the inhibition [19]?
A: -1.56%

Q: And the inhibition [20]?
A: -1.07%

Q: What does the source list for `Fc1ccc(-c2ncn(C3CCNCC3)c2-c2ccnc(Oc3ccccc3)n2)cc1`?
A: inhibition [1]: 0.16%; inhibition [2]: 1.02%; inhibition [3]: 1.03%; inhibition [4]: -5.35%; inhibition [5]: -7.09%; inhibition [6]: -0.63%; inhibition [7]: -3.24%; inhibition [8]: -1.57%; inhibition [9]: -4.55%; inhibition [10]: -2.7%; inhibition [11]: -3.96%; inhibition [12]: 1.86%; inhibition [13]: 4.87%; inhibition [14]: 1.35%; inhibition [15]: 2.72%; inhibition [16]: -0.44%; inhibition [17]: 0.52%; inhibition [18]: -4.18%; inhibition [19]: -4.41%; inhibition [20]: 1.92%

Q: `CCn1c(-c2nonc2N)nc2c(C#CC(C)(C)O)nc(O[C@@H](CN)c3ccccc3)cc21` was tested. Which inhibition [1] did it give?
A: 11.6%

Q: What about the inhibition [2] of the same molecule?
A: -0.28%

Q: And the inhibition [3]?
A: 5.21%

Q: What about the inhibition [4] of the same molecule?
A: -5.77%

Q: What about the inhibition [5] of the same molecule?
A: 6.16%

Q: What about the inhibition [6] of the same molecule?
A: 0.17%

Q: What about the inhibition [7] of the same molecule?
A: 1.12%

Q: What about the inhibition [8] of the same molecule?
A: -1.56%

Q: What about the inhibition [9] of the same molecule?
A: -0.33%

Q: And the inhibition [10]?
A: 0.28%

Q: And the inhibition [11]?
A: 1.13%

Q: What about the inhibition [12] of the same molecule?
A: 3.54%

Q: And the inhibition [13]?
A: 28.6%

Q: And the inhibition [14]?
A: 36.1%

Q: What about the inhibition [15] of the same molecule?
A: 79.8%

Q: And the inhibition [16]?
A: -2.74%

Q: What about the inhibition [17] of the same molecule?
A: -0.29%

Q: And the inhibition [18]?
A: 2.74%

Q: What about the inhibition [19] of the same molecule?
A: 1.49%

Q: And the inhibition [20]?
A: 0.32%

Q: How did the inhibition [1] turn out when `NS(=O)(=O)c1ccc(-c2ccc3c(NC(=O)C4CC4)n[nH]c3c2)cc1` was run?
A: -0.03%

Q: What about the inhibition [2] of the same molecule?
A: 1.35%

Q: And the inhibition [3]?
A: 2.53%

Q: And the inhibition [4]?
A: 2.31%

Q: And the inhibition [5]?
A: 7.63%

Q: And the inhibition [6]?
A: 7.91%

Q: And the inhibition [7]?
A: 6%

Q: What about the inhibition [8] of the same molecule?
A: 3.47%

Q: What about the inhibition [9] of the same molecule?
A: 5.72%

Q: And the inhibition [10]?
A: 0.67%

Q: And the inhibition [11]?
A: -0.07%

Q: What about the inhibition [12] of the same molecule?
A: 1.76%

Q: And the inhibition [13]?
A: 6.23%

Q: What about the inhibition [14] of the same molecule?
A: 0.3%

Q: What about the inhibition [15] of the same molecule?
A: 1.37%

Q: What about the inhibition [16] of the same molecule?
A: -1.65%

Q: And the inhibition [17]?
A: 3.53%

Q: And the inhibition [18]?
A: 2.16%

Q: And the inhibition [19]?
A: -4.76%

Q: And the inhibition [20]?
A: 3.34%

Q: Which results are given for `Cc1cc(-c2ccco2)cc(C)c1/C=C/c1cncc(-c2nn[nH]n2)c1`?
A: inhibition [1]: 7.85%; inhibition [2]: 1.75%; inhibition [3]: 1.63%; inhibition [4]: -0.88%; inhibition [5]: 2.5%; inhibition [6]: 1.69%; inhibition [7]: 1.54%; inhibition [8]: -0.36%; inhibition [9]: 3.17%; inhibition [10]: 1.4%; inhibition [11]: 1.04%; inhibition [12]: 3.13%; inhibition [13]: 6.29%; inhibition [14]: -0.74%; inhibition [15]: 1.77%; inhibition [16]: 1.31%; inhibition [17]: 1.79%; inhibition [18]: -3.95%; inhibition [19]: 2.63%; inhibition [20]: 0.37%

Q: `NC(=O)c1sc(-n2cnc3cc(C(F)(F)F)ccc32)cc1OCc1ccccc1Br` was tested. Which inhibition [1] did it give?
A: 6.44%

Q: And the inhibition [2]?
A: 2.76%

Q: And the inhibition [3]?
A: 1.99%

Q: And the inhibition [4]?
A: -2.05%

Q: And the inhibition [5]?
A: 1.74%

Q: What about the inhibition [6] of the same molecule?
A: 2.24%

Q: What about the inhibition [8] of the same molecule?
A: 1.69%

Q: What about the inhibition [9] of the same molecule?
A: 2.38%

Q: And the inhibition [10]?
A: 2.01%

Q: And the inhibition [11]?
A: -0.34%

Q: What about the inhibition [12] of the same molecule?
A: 2.13%

Q: What about the inhibition [13] of the same molecule?
A: 2.99%

Q: And the inhibition [14]?
A: -0.46%

Q: What about the inhibition [15] of the same molecule?
A: -0.01%

Q: And the inhibition [16]?
A: 0.18%

Q: What about the inhibition [17] of the same molecule?
A: 3.13%

Q: And the inhibition [18]?
A: -3.16%

Q: What about the inhibition [19] of the same molecule?
A: -3.05%

Q: And the inhibition [20]?
A: 1.7%
